Compound activity from PubChem.
The list is not random: actives were taken first. Their share in the collection is about 21%.
HCV inh: qHTS Assay for Inhibitors of Hepatitis C Virus (HCV); Huh7.5.1 HCVcc-Cre infection, luciferase reporter, 44 h; Potency, µM (highest dose often 41.8 µM), for inactives: top-dose activity change, negative = inhibition, actives largely listed as inhibitors; actives 3.4% (n = 340,000); AID 651820, 2012; also: potency is read from the fitted curve at half-maximal effect; % is scaled to controls: 0 for no effect and ±100 for the full control effect
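HCVcc-Cre virus at an moi near 0.5 was added right after compound to cells cultured 4 h from seeding (1,000 cells/well). Luciferase activity was determined 44 h later, 15 min after substrate addition at RT.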
Shiga toxin inh: A qHTS for Small Molecule Inhibitors of Shiga Toxin; actives 9.2% (n = 290,000); inhibition, % at 38.7 µM; AID 2315, 2010; Vero cells, Shiga toxin protein synthesis inhibition reporter; in the data active = inhibition mostly above about 28%, no sharp cut-off; inactive = mostly below about 43%; also: 0% is about no effect
Pf growth 96h: Primary qHTS for delayed death inhibitors of the malarial parasite plastid, 96 hour incubation | P. falciparum luciferase reporter growth, 96 h | actives 6.9% (n = 320,000) | Potency, µM (top dose mostly 28.7 µM), for the others: at the top dose activity change, negative = inhibition, actives largely listed as inhibitors; also: potency is read from the fitted curve at half-maximal effect; % is scaled to controls: 0 for no effect and ±100 for the full control effect
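Readout is luminescence from an integrated firefly luciferase in P. falciparum. Red cells, 2% hematocrit and 0.05% parasitemia final, were cultured with compound through two parasite generations (96 hours) at 37 C, 5% CO2.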
CHX counter: Cycloheximide Counterscreen for Small Molecule Inhibitors of Shiga Toxin; cell reporter, cycloheximide protein synthesis inhibition counterscreen; max response, %; actives 12% (n = 300,000); in the data active = max response mostly above about 13%, no sharp cut-off; inactive = mostly below about 14%; also: read at 38.3 µM for the half of the compounds with a filed dose; 0% is about no effect
Pf growth 48h: Primary qHTS for delayed death inhibitors of the malarial parasite plastid, 48 hour incubation; P. falciparum luciferase growth in erythrocytes, 48 h; Potency, µM (series often up to 28.7 µM), for inactives: at the top dose activity change, negative = inhibition, hits mostly inhibitors; actives 5.9% (n = 310,000); AID 504832, 2011; also: potency is read from the fitted curve at half-maximal effect; % is scaled to controls: 0 for no effect and ±100 for the full control effect
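Read-out is firefly luciferase luminescence from an integrated reporter in P. falciparum, so falling signal marks reduced parasite growth. Infected erythrocytes were at 2% hematocrit and 0.1% parasitemia (final) in Albumax-supplemented RPMI 1640.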
HCMV inh: qHTS Assay for inhibitors of the human cytomegalovirus (HCMV); HFF cells, HCMV-luciferase reporter, 72 h; hits give low values; activity change, negative = inhibition, % at 57.5 µM; actives 4.5% (n = 410,000); in the data active = activity change below about -60%; inconclusive = no clear call, values can overlap the other calls; inactive = above about -39%; also: % is scaled to controls: 0 for no effect and ±100 for the full control effect
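Screen run at 2 compound doses on HFFs infected with reporter HCMV, MOI 1 PFU/cell. Luciferase activity from cell lysates at 72 h post infection gave inhibition relative to buffer-only and Salinomycin wells.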
* marks the source's active call; other numbers are inactive results; i = inactive; ? = inconclusive; nt = no result given; [ ] = another dose, or the depositor's remark. Unless noted, calls follow the shape of the dose curve; as a rule, active = well fitted inhibition curve with a large enough effect; inconclusive = small, poorly fitted or top-dose-only effect, or another doubt; inactive = no such curve, though single readings can be large or run the other way.

SMILES | HCV inh | Shiga toxin inh | Pf growth 96h | CHX counter | Pf growth 48h | HCMV inh
Cc1cccc(NC(=O)CSc2nc3c(oc4ccccc43)c(=O)n2-c2ccccc2)c1 | ? | 9.1 | ? | -1.1 | -15.2% | -26.1
Cc1ccc(CSc2ccc3nnc(-c4ccccn4)n3n2)cc1 | 10.4% | -9.9 | 10.4µM* | -0.4 | 2.94µM* | 0.0
COc1cccc(NC(=O)CNC(=O)Cn2c(C)cc3ccccc3c2=O)c1 | nt | nt | nt | nt | nt | 4.6
O=C(/C=C/c1cccc([N+](=O)[O-])c1)n1cnc2ccccc21 | ? | -7.7 | 174.1% | -2.2 | -15.8% | -98.5*
CCOC(=O)c1ccc[n+](CC(=O)Nc2cc(C(F)(F)F)ccc2Cl)c1 | 2.6% | 27.6 | 12.9% | -3.5 | 9.9% | 13.1
CCC(=O)c1cc(F)c(N2CCN(CC)CC2)cc1C | -23.5% | -13.3 | 6.1% | 18.6 | nt | 16.1
O=C(NC(=S)Nc1ccccn1)c1ccc(-c2ccccc2)cc1 | ? | 126.6* | ? | 63.2* | 115.7% | -20.0
CCOc1ccc(/C=C/c2nc3ccccc3n2S(=O)(=O)c2cccc(Cl)c2)cc1 | nt | nt | nt | nt | nt | -79.8*
Cc1onc(-c2ccccc2Cl)c1C(=O)Nc1cccc2cccnc12 | 7.08µM* | -11.6 | ? | -0.8 | 9.28µM* | -98.9*
S=c1[nH]nc(Cc2noc3ccccc23)n1-c1ccccc1 | -6.1% | -1.3 | ? | -2.2 | 16.8% | ?
COc1ccc(CCNC(=O)C(C)n2nc(C)c3sc4ccccc4c3c2=O)cc1OC (stereo not drawn) | nt | nt | nt | nt | nt | -5.1
COc1ccc(C(=O)NC(=S)NNC(=O)c2c(-c3ccccc3)noc2C)cc1OC | ? | -3.1 | 19.6% | -2.3 | 57.3% | 63.0
COc1cccc(OCc2nc3ccccc3n2Cc2ccccc2C)c1 | nt | nt | nt | nt | nt | -18.1
O=C(NCc1ccc(F)cc1)c1cc2ccccc2o1 | -5.8% | 31.9 | -10.0% | 14.1* | -1.4% | -27.7
COc1cc(C(c2c(C)[nH][nH]c2=O)c2c(C)[nH][nH]c2=O)ccc1OCc1ccc([N+](=O)[O-])cc1 | 10.4% | 51.7 | 146.1% | 24.9* | ? | 99.0
C=CCc1cccc2cc(C(=O)Nc3ccccc3C(=O)O)c(=O)oc12 | -0.2% | -14.7 | 37.9%[5.75 µM] | 0.2 | 6.7% | 3.4
CC(=O)c1c(C)[nH]c(C(=O)OCC(=O)N(Cc2ccccc2)C(C)(C)C)c1C | 1.4% | nt | ? | nt | -10.9% | -4.3
O=C(O)c1[nH]c2ccc([N+](=O)[O-])cc2c1-c1ccccc1 | 21.2% | -8.0 | 17.4% | -1.8 | -15.3% | 60.9
O=C(Cn1c(O)c(/C=C2\C=Nc3ccccc32)sc1=O)Nc1ccc2c(c1)OCO2 | ? | -6.6 | 80.6% | 29.2* | 19.7% | -23.1
CCn1nc(C)c(NC(=O)CC23CC4CC(CC(C4)C2)C3)c1C | 2.8% | i | 8.28µM* | 1.2 | -13.9% | -10.9
O=C(C#Cc1ccccc1)c1ccco1 | ? | -14.7 | -17.1% | -7.0 | -29.8% | -99.0*
CCOC(=O)c1cc(C)n(CC2CCC(C(=O)Nc3cc(OC)cc(OC)c3)CC2)c1C (stereo not drawn) | nt | nt | nt | nt | nt | 27.0
Cc1cc(C)c2oc(-c3cccc(N)c3)nc2c1 | -11.3% | 105.8* | 66.5% | 52.4* | 218.5% | 97.0
CC1CC(=O)C2=C(C1)Nc1ccccc1N=C2 (stereo not drawn) | 9.9% | -20.9 | 10.9% | -2.7 | nt | ?
CCN(CC)S(=O)(=O)c1cccc(NC(=O)CN(C)Cc2cccc(OC)c2)c1 | ? | -19.3 | ? | -4.1 | ? | ?
SMILES | HCV inh | Shiga toxin inh | Pf growth 96h | CHX counter | Pf growth 48h | HCMV inh
CC(=O)Nc1ccc(C(=O)COC(=O)C2CCCCC2)c(F)c1 | 4.2% | nt | 22.2% | nt | 21.0% | -22.2
COc1ccc(/C=C/C(=O)NC(C)CCc2ccccc2)cc1 (stereo not drawn) | -2.1% | 13.9 | ? | -1.9 | -12.2% | -60.2*
Cc1ccc(-n2cc(C(=O)c3ccccc3O)cn2)cc1 | 2.0% | 61.3* | i | 52.6* | -66.9% | -14.5
Cc1c(NC(=O)c2nc3ccccc3nc2N2CCCCC2)cccc1[N+](=O)[O-] | nt | nt | nt | nt | nt | -9.0
c1csc(-c2nc(CN3CCSCC3)cs2)c1 | 11.5% | 75.6* | 271.2% | 45.3* | 147.3% | 29.6
O=S(=O)(Nc1ccc(O)c2ccccc12)c1ccc(Br)cc1 | nt | -4.7 | ? | -2.8 | 4.65µM* | nt
O=C(COc1ncnc2ccc(Br)cc12)NCc1ccco1 | -14.6% | -4.2 | 65.1% | -3.1 | 0.4% | 13.8
CC(=O)Cn1ncc(N(C)Cc2ccccc2)c(Cl)c1=O | 6.4% | 63.7* | 92.1% | 47.8* | 97.1% | -14.8
Cc1cncn1CCc1nc2c3ccccc3nc(SCC(=O)Nc3ccccc3F)n2n1 | nt | nt | nt | nt | nt | -67.1*
Cc1cc(C)nc(SCC(=O)c2ccc(F)cc2)n1 | -9.0% | 31.3* | 221.9% | 17.2* | -18.0% | 15.4
CCCN(CC(=O)Nc1ccccc1C)C(=O)c1ccc(=O)n(Cc2ccccc2)n1 | 15.4% | nt | ? | nt | ? | -22.7
COc1ccc(NS(=O)(=O)c2ccc(-c3coc(C)n3)cc2)cc1 | ? | 1.7 | 151.1% | 11.2 | 0.0% | -26.1
Cn1nc(C(C)(C)C)cc1C(=O)Sc1cccc(Br)c1 | -1.5% | -4.3 | 14.8% | 1.5 | 14.6% | ?
CSc1nc2ccc(Nc3nc(N4CCOCC4)nc(N4CCOCC4)n3)cc2s1 | ? | -6.3 | nt | -1.1 | 9.28µM* | 0.9
c1ccc2[nH]c(SCc3cscn3)nc2c1 | 13.0% | 65.0* | ? | 35.4* | 61.3% | 44.3
CCn1c(C(=O)N2CCC(C(=O)NCCc3ccc(OC)cc3OC)CC2)cc2sccc21 | nt | nt | nt | nt | nt | -18.8
CN(C)S(=O)(=O)c1ccc(C(=O)Nc2nnc(SCC(=O)NCC3CCCO3)s2)cc1 (stereo not drawn) | 7.9% | -18.5 | ? | -3.6 | 4.1% | 51.1
